# “And” between values parts separate entries of the source, which are not always exact repeats. Equal entries are not always repeated. Inconclusive results are not listed. More than one record can exist for a structure, and the calls need not agree. The source made the active and inactive calls. The calls were made as follows, unless noted: active = hit-call score of the fitted dose curve at least 0.9, where 1 is the maximum; inactive = score below 0.9.
# Assays:
# [1] = ATG_TCF_b_cat_CIS: Attagene CIS-FACTORIAL HepG2 Assay for human T-Cell-Factor with beta-catenin (TCF/b-cat) (AID 2282965); settings: HepG2 TCF/beta-catenin cis-reporter transcription, actives raise or lower the signal
# Outline: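 HepG2 cells transiently transfected with multiple cis-promoter-regulated reporter transcription units, so endogenous transcription factor activity is measured. Reporter mRNA read 24 hours after dosing by RT-PCR, fluorescent labelling and capillary electrophoresis; bidirectional fitting against DMSO.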
# [2] = ATG_TAL_CIS: Attagene CIS-FACTORIAL HepG2 Assay for human TAL Basal Promoter (AID 2282966); settings: HepG2 Attagene cis-factorial TAL promoter reporter; actives raise or lower the signal;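 also: background control endpoint measuring basal TAL promoter reporter mRNA not a specific factor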
# Outline: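 In this cell-based multiplex, HepG2 liver cells bearing cis-promoter reporter constructs are dosed for 24 hours. Total RNA is reverse-transcribed and amplified, labelled fragments are sized by capillary electrophoresis, and signal changes are fitted bidirectionally versus DMSO.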
# [3] = ATG_TGFb_CIS: Attagene CIS-FACTORIAL HepG2 Assay for human Transforming Growth Factor (TGF) (AID 2282967); settings: HepG2 Attagene CIS TGFb reporter, mRNA transcription; actives raise or lower the signal
# Outline: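 Readout: fluorescently labeled reporter cDNA fragments resolved by capillary electrophoresis after RT-PCR. Transfected HepG2 cells dosed for 24 h; endogenous TF activity at TGFB1-linked cis element; gain or loss fitted relative to DMSO.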
# [4] = ATG_VDRE_CIS: Attagene CIS-FACTORIAL HepG2 Assay for human Vitamin D Receptor Element (VDRE) (AID 2282968); settings: HepG2 VDRE cis-reporter transcription, actives raise or lower the signal
# Outline: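 RT-PCR/CE readout of reporter mRNA; HepG2, transient transfection, 24 h dosing; DMSO baseline; bidirectional analysis.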
# [5] = target: Estrogen receptor (Homo sapiens) (UniProt P03372); test: ATG_ERa_TRANS: Attagene TRANS-FACTORIAL HepG2 Assay for human Estrogen Receptor alpha (ERa) (AID 2282970; active = hit-call score of the fitted dose curve at least 0.9, where 1 is the maximum); settings: HepG2 Attagene TRANS ERa GAL4 reporter, mRNA
# Chain of Estrogen receptor (Homo sapiens) (P03372 whole entry, looked up, the tested form may be a part): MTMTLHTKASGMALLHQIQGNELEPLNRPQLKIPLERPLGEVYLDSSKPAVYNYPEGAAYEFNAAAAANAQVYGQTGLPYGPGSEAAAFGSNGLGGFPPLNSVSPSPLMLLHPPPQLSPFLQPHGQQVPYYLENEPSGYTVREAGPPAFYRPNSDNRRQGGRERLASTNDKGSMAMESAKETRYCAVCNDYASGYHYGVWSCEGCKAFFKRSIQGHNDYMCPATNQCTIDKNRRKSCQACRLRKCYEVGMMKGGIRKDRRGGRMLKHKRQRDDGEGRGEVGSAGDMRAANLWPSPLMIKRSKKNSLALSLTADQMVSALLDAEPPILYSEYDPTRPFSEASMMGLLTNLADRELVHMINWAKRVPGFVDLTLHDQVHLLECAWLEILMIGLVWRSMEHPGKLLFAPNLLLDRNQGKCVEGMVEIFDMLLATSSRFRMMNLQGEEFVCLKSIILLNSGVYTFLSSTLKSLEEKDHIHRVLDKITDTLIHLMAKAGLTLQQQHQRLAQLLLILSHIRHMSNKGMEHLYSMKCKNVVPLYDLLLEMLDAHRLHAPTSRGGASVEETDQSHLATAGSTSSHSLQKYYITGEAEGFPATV
# Outline: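 After 24 h of compound treatment, RNA from HepG2 cells bearing transfected GAL4-UAS reporter constructs is converted to cDNA, amplified and fluorescently labelled. Capillary electrophoresis resolves the ERa-linked reporter; DMSO serves as negative control.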
# [6] = target: X-box-binding protein 1 (Homo sapiens) (UniProt P17861); test: ATG_Xbp1_CIS: Attagene CIS-FACTORIAL HepG2 Assay for human X-box Binding Protein 1 (XBP1) (AID 2282972); settings: HepG2 XBP1 cis-element reporter, Attagene multiplex; actives raise or lower the signal
# Chain of X-box-binding protein 1 (Homo sapiens) (P17861 whole entry, looked up): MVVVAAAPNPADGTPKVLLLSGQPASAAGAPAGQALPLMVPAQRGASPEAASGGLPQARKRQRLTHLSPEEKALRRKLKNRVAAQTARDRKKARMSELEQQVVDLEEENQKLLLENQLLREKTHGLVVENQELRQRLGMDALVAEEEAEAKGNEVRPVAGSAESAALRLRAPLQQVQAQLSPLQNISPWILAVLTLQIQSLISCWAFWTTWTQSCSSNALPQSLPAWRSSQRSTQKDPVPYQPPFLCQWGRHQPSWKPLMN
# Outline: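 HepG2, transient MRTU transfection (cis-promoter driven), 24 h compound exposure. Total RNA → oligo(dT) RT → PCR → 6-FAM labeling → HpaI cut → CE. Bidirectional fit vs DMSO.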
# [7] = target: Nuclear receptor subfamily 1 group I member 3 (Homo sapiens) (UniProt Q14994); test: ATG_CAR_TRANS: Attagene TRANS-FACTORIAL HepG2 Assay for human Constitutive Androstane Receptor (CAR) (AID 2282969; active = hit-call score of the fitted dose curve at least 0.9, where 1 is the maximum;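 also: activators raise reporter mRNA above DMSO so AC50 marks induction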); settings: HepG2 Attagene TRANS-FACTORIAL CAR reporter
# Chain of Nuclear receptor subfamily 1 group I member 3 (Homo sapiens) (Q14994 whole entry, looked up, the tested form may be a part): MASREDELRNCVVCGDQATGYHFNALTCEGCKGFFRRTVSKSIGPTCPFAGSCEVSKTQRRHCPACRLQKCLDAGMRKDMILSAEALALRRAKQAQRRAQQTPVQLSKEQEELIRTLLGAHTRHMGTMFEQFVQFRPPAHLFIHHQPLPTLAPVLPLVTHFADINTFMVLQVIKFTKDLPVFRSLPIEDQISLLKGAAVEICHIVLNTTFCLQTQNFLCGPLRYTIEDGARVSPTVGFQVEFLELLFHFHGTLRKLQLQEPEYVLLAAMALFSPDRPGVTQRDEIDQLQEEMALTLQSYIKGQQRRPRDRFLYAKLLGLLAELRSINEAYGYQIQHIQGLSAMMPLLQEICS
# Outline: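 HepG2 cells transiently transfected with multiplexed GAL4-UAS reporter units expressing chimeric NR-Gal4 proteins; compound exposure 24 h. Reporter mRNA measured by RT-PCR, 6-FAM labelling, HpaI digestion and capillary electrophoresis; gain-of-signal fitted against DMSO baseline.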
# [8] = ATG_M_19_TRANS: Attagene TRANS-FACTORIAL HepG2 Assay for M19 Transcription Factor (Internal Marker) (AID 2282974; active = hit-call score of the fitted dose curve at least 0.9, where 1 is the maximum); settings: HepG2 Attagene TRANS-FACTORIAL M19 internal marker reporter
# Outline: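 Multiplexed TRANS format: HepG2 liver cells bearing transient GAL4-UAS reporter units, chemical treatment 24 h, reporter transcripts quantified by RT-PCR plus capillary electrophoresis. DMSO defines baseline.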
# [9] = target: Steroid hormone receptor ERR1 (Homo sapiens) (UniProt P11474); test: ATG_ERRa_TRANS: Attagene TRANS-FACTORIAL HepG2 Assay for human Estrogen-Related Receptor alpha (ERRa) (AID 2282971; active = hit-call score of the fitted dose curve at least 0.9, where 1 is the maximum); settings: HepG2 Attagene TRANS reporter, ERRa transactivation
# Chain of Steroid hormone receptor ERR1 (Homo sapiens) (P11474 whole entry, looked up, the tested form may be a part): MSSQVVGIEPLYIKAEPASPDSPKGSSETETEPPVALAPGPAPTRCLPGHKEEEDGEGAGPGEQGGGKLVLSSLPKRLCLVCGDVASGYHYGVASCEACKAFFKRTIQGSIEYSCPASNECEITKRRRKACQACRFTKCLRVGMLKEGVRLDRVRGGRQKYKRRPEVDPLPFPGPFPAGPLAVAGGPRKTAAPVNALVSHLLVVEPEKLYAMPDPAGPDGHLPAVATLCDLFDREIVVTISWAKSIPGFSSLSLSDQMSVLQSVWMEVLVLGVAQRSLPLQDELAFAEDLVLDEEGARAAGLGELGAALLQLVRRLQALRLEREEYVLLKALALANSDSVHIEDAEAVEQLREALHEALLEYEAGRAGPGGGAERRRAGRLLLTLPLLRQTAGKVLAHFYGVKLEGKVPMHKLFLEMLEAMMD
# Outline: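 Transfected HepG2, 24 h dosing, ERRa-Gal4 chimera driving GAL4-UAS reporter. Readout: reporter mRNA via RT-PCR plus capillary electrophoresis (fluorescence). Positive direction vs DMSO control.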
# [10] = ATG_GAL4_TRANS: Attagene TRANS-FACTORIAL HepG2 Assay for GAL4 (Internal Marker) (AID 2282976; active = hit-call score of the fitted dose curve at least 0.9, where 1 is the maximum); settings: HepG2 Attagene TRANS GAL4 internal marker reporter
# Outline: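 RT-PCR/capillary electrophoresis readout of reporter mRNA. HepG2, transient MRTU transfection (GAL4-UAS reporters), 24 h compound exposure. Background-control endpoint, positive direction vs DMSO baseline.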
SMILES,AC50 [1],outcome [1],AC50 [2],outcome [2],outcome [3],AC50 [4],outcome [4],AC50 [5],AC50 [6],outcome [7],outcome [5],outcome [6],outcome [8],AC50 [3],outcome [9],outcome [10]
OCCCC(F)(F)C(F)(F)C(F)(F)C(F)(F)C(F)(F)C(F)(F)C(F)(F)F,33.7 µM (active),inactive,88.7 µM (active),inactive,inactive,150 µM (active),inactive,13.7 µM (active) and 13.2 µM (active),72.5 µM (active) and 97.8 µM (active),–,–,–,–,–,–,–
CCCCC(CC)COP(=O)(O)OCC(CC)CCCC (stereo unspecified),42.7 µM (active),–,–,inactive,inactive,27.6 µM (active),–,–,–,inactive,inactive,inactive,inactive,–,–,–
O=S(=O)(O)C(F)(F)C(F)(F)C(F)(F)C(F)(F)C(F)(F)C(F)(F)C(F)(F)F,78.9 µM (active),inactive,–,inactive,–,–,inactive,43.3 µM (active) and 58.7 µM (active),–,inactive,–,inactive,inactive,148 µM (active) and 81.5 µM (active),inactive,inactive
C=CC/C=C/C/C=C/C/C=C/C,–,inactive,–,inactive,inactive,–,inactive,–,–,inactive,inactive,inactive,–,–,–,–
c1ccc(B(c2ccccc2)c2ccccc2)cc1,–,inactive,–,inactive,inactive,20.7 µM (active),–,5.7 µM (active),31.7 µM (active),inactive,–,–,inactive,–,–,inactive
COC(OC(C)=O)c1ccccc1 (stereo unspecified),–,inactive,–,inactive,inactive,–,inactive,–,–,inactive,inactive,inactive,inactive,–,inactive,–
CCCCCCCCCCCCCCCC[N+](C)(C)Cc1ccccc1,–,inactive,–,inactive,inactive,–,inactive,–,–,inactive,inactive,inactive,–,–,–,–
CCN(Cc1cccc(S(=O)(=O)O)c1)c1ccc(C(=C2C=CC(=[N+](CC)Cc3cccc(S(=O)(=O)O)c3)C=C2)c2ccc(O)cc2S(=O)(=O)[O-])cc1,–,inactive,–,inactive,inactive,–,inactive,–,–,inactive,inactive,inactive,inactive,–,–,–
Nc1ccc([N+](=O)[O-])cc1O,–,inactive,–,inactive,inactive,–,inactive,–,–,inactive,inactive,inactive,inactive,–,–,inactive
O=S(=O)(O)c1ccc2ccccc2c1,–,inactive,–,inactive,inactive,29.3 µM (active),inactive,–,–,–,inactive,inactive,inactive,–,–,inactive
C=C(C)C(=O)OCC(F)(F)C(F)(F)C(F)(F)F,–,inactive,–,inactive,inactive,–,inactive,30.7 µM (active),–,–,inactive,inactive,inactive,–,–,inactive
FC(F)(F)C(F)(F)C(F)(F)N(C(F)(F)C(F)(F)C(F)(F)F)C(F)(F)C(F)(F)C(F)(F)F,–,inactive,–,inactive,inactive,–,inactive,–,–,–,inactive,inactive,inactive,–,inactive,inactive
Oc1ccc(Nc2ccccc2)cc1,–,inactive,–,inactive,inactive,56.3 µM (active),–,5.96 µM (active),–,inactive,–,inactive,–,–,–,inactive
CCC(=O)OCCc1ccccc1,–,inactive,–,inactive,inactive,–,inactive,–,–,inactive,inactive,inactive,inactive,–,–,inactive
CC/C=C\CCOC(C)=O,–,inactive,–,inactive,inactive,–,inactive,–,–,inactive,inactive,inactive,–,–,–,inactive
C=CC(F)(F)C(F)(F)C(F)(F)C(F)(F)C(F)(F)C(F)(F)C(F)(F)C(F)(F)F,–,inactive,–,inactive,inactive,–,inactive,–,–,–,inactive,inactive,inactive,–,inactive,inactive
FC(F)(Br)C(F)(F)C(F)(F)C(F)(F)C(F)(F)C(F)(F)Br,–,inactive,–,inactive,inactive,–,inactive,7.26 µM (active),–,inactive,–,inactive,–,–,–,inactive
CCCCOCCOCCOC(=O)CCCCC(=O)OCCOCCOCCCC,–,inactive,–,inactive,inactive,–,inactive,–,–,inactive,inactive,inactive,–,–,–,inactive
O=C(O)C(F)(F)C(F)(F)OC(F)(F)F,–,inactive,–,inactive,inactive,–,inactive,–,–,inactive,inactive,inactive,–,–,–,inactive
FC(F)(F)C(F)(F)C(F)(F)C(F)(F)C(F)(F)C(F)(F)CCS,–,inactive,–,inactive,inactive,–,inactive,–,–,inactive,inactive,inactive,–,–,–,inactive
O=S(=O)(OCC(F)F)C(F)(F)F,–,inactive,–,inactive,inactive,–,inactive,–,–,–,inactive,inactive,inactive,–,inactive,inactive
FC(F)(F)C(F)(F)C(F)(F)C(F)(F)C(F)(F)CCI,–,inactive,–,inactive,inactive,–,inactive,41 µM (active),–,–,–,inactive,inactive,–,inactive,–
O=C(Cl)C(F)(F)C(F)(F)C(F)(F)C(F)(F)C(F)(F)C(F)(F)C(F)(F)C(F)(F)F,33.4 µM (active),–,–,inactive,inactive,52.2 µM (active),–,25.5 µM (active),41.9 µM (active),–,–,–,–,–,–,–
OCC(F)(F)C(F)(F)C(F)(F)F,–,inactive,–,inactive,inactive,–,inactive,–,–,inactive,–,inactive,inactive,–,–,inactive
O=C(O)C(F)(OC(F)(F)C(F)(OC(F)(F)C(F)(F)C(F)(F)F)C(F)(F)F)C(F)(F)F (stereo unspecified),–,inactive,–,inactive,inactive,–,inactive,18.4 µM (active),–,–,inactive,inactive,inactive,–,inactive,inactive

# Reference: PubChem BioAssay (EPA / NIEHS)
